CYP2C9 activ: human CYP2C9 activators, primary screen, biochemical, luminescence; Cytochrome P450 2C9 (Homo sapiens), P11712; recombinant CYP2C9, luciferin-H conversion; hits give high values; factor 1 = untreated enzyme, 0 = blocked; activation factor at 5 µM; 96,000 tested, 1.4% active; AID 1024, 2008;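 active = activation factor of 2 or more for CYP2C9 at a 5 µM dose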;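 note: 0 = sulfaphenazole-blocked wells and 1 = vehicle-only wells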
Target sequence (P11712 whole entry, looked up): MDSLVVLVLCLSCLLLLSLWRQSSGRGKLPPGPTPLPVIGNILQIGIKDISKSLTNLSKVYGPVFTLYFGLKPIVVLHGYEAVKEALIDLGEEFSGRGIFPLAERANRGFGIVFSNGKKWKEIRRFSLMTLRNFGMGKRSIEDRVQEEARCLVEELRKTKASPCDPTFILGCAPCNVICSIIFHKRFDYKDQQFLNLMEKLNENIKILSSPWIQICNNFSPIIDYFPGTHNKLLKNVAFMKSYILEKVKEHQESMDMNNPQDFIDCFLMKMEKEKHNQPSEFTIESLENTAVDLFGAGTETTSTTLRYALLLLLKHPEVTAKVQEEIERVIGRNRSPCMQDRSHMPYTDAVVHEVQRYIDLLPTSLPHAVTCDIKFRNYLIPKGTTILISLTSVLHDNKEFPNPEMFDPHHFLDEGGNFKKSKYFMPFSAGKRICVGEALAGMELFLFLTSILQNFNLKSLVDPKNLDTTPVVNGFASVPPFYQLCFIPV
CYP2C9 inhib: blockers of cytochrome P450 2C9 activity – biochemical, luminescence, ADME assay, primary screen; P11712; AID 777, 2007; CYP2C9 Supersomes, luciferin-H conversion; 96,000 tested, 20% active; inhibition, % at 5 µM;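 active = blocking of liver enzyme CYP2C9 beyond about 50% at 5 µM, limit read from the data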
PLAP activator: PLAP enzyme activators, biochemical, luminescence, HTS; activation fold at 20 µM; Alkaline phosphatase, placental type (Homo sapiens), P05187; 96,000 tested, 1.2% active; purified PLAP enzyme, luminescent substrate read-out; hits give high values; in the data active = activation fold above about 2
CYP2C19 activ: human CYP2C19 activators, primary screen, biochemical, luminescence; 96,000 tested, under 10 active; AID 1025, 2008; recombinant CYP2C19, luciferin-H EGE luminescence; hits give high values; 0 = fully inhibited enzyme, 1 = untreated enzyme; activation factor at 5 µM;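 active = activation factor of at least 2 at 5 µM in the primary screen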;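 note: 0 = wells with 2.5 mM tranylcypromine and 1 = vehicle-only wells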
CYP2C19 inhib: blockers of cytochrome P450 2C19 activity – biochemical, luminescence, ADME assay, primary screen; 96,000 tested, 21% active; AID 778, 2007; P33261; CYP2C19 Supersomes, luciferin-H EGE luminescence, 30 min; inhibition, % at 5 µM;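 active = CYP2C19 inhibition above a set limit at 5 µM in the primary screen, cut at about 50% in these data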;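 note: plate controls were negative control wells for no effect and 2.5 mM tranylcypromine positive control for full effect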
Numbers without * were called inactive; . = no result shown. Rows were chosen to be rich in hits. Some 31% of all compounds tested hit in one or more screens of this group.

SMILES | CYP2C9 activ | CYP2C9 inhib | PLAP activator | CYP2C19 activ | CYP2C19 inhib
COc1ccc(Cl)cc1N1C(=O)[C@@H]2C(c3cccc(OC)c3OC)=NO[C@@H]2C1=O | 0.8 | 18 | 1.2 | 0.9 | 12
Cc1ccc(NC(=O)C(c2ccc(Cl)cc2)N2CCCCC2)cc1 (centres undefined) | 0.7 | 27 | 1.1 | 0.7 | 32
Cn1c(=O)oc2cc(S(=O)(=O)N3CCCc4ccccc43)ccc21 | 1.2 | -20 | 1 | 0.7 | 29
Cc1ccc(CN2C(=O)c3ccccc3C2C(=O)NCc2cccnc2)cc1 (centres undefined) | 0.5 | 51* | 1.5 | 0.3 | 71*
N#Cc1nc(-c2cccs2)oc1NCc1ccc(Cl)cc1 | 0.8 | 21 | 0.9 | 0.9 | 11
COc1ccc2[nH]c(=O)c(CN(Cc3nnnn3Cc3ccco3)C3CCCCC3)cc2c1 | 0.2 | 75* | 1.6 | 0.1 | 89*
COC(=O)C1=C(C)N=C2SCCC(=O)N2C1c1ccc(C(=O)OC)cc1 (centres undefined) | 0.5 | 55* | 1 | 0.1 | 88*
COc1ccc(S(=O)(=O)N(CCCN2CCCC2=O)Cc2cc3c(C)cc(C)cc3[nH]c2=O)cc1 | 0.1 | 94* | 1.4 | 0.3 | 65*
Cc1ccc(S(=O)(=O)N(CCCO)Cc2cc3c(C)ccc(C)c3[nH]c2=O)cc1 | 0.4 | 56* | 1.7 | 0.9 | 9
CC(C)c1ccc(C(=O)CC2(O)C(=O)N(CN3CCOCC3)c3ccccc32)cc1 (centres undefined) | 0.8 | 18 | 1 | 0.2 | 78*
COC(=O)c1ccc(CNC(=O)CNc2cc(C(F)(F)F)ccc2N2CCOCC2)cc1 | 0 | 95* | 1 | 0.5 | 45
CN1CCN(C(=O)c2cc3ccccc3oc2=O)CC1 | 1 | -2 | 1.1 | 0.9 | 7
CCC1CCCCN1c1ccc([N+](=O)[O-])cc1/C=N/NC(=O)Cn1c2ccccc2c(=O)c2ccccc21 (centres undefined) | 0.5 | 49 | 1.3 | 1.1 | -7
Cc1cccc(-c2nc(CSCC(=O)NCc3cccs3)c(C)o2)c1 | 0.7 | 26 | 1.2 | 0.7 | 31
CC(C)n1c2ccccc2c2nnc(SCC(=O)OCN3C(=O)c4ccccc4C3=O)nc21 | 1 | 3 | 1.1 | 1.1 | -8
O=c1ccc2c(o1)/C(=C/C=C(Cl)Cl)CCC2 | 1.1 | -7 | 0.9 | 1.1 | -5
Nc1nc(CN2CCCCCC2)nc(Nc2ccccc2)n1 | 1 | 1 | 1.5 | 0.9 | 11
O=C(C1CC1)N1CCN(C(c2ccccc2)c2ccccc2)CC1 | 0.3 | 69* | 1.7 | 0.1 | 93*
c1ccc2nc3c(cc2c1)CCCCCC3 | 0.6 | 44 | 1.2 | 0.3 | 66*
CC1=C(C(=O)OCC2CCCO2)C(c2ccccc2)NC(=O)N1 (centres undefined) | 0.8 | 18 | 1 | 0.4 | 62*
Cc1ccc2nc(C3CCN(CC(=O)Nc4ccc5c(c4)OCCO5)CC3)[nH]c2c1 | 0.2 | 78* | . | 0.2 | 80*
O=C(NCc1ccccn1)c1cn(CCc2ccccc2)nn1 | 1.1 | -13 | 1.1 | 1 | -5
COC(=O)CNc1nc(OC)nc(N(C)C)n1 | 1.3 | -32 | 0.9 | 1.2 | -21
Cc1cc2nc(C)n3c4ccccc4nc3n2n1 | 1.1 | -12 | 1 | 1.1 | -13
O=C1CC(c2ccccc2)c2ccc(O)cc2O1 (centres undefined) | 0.5 | 54* | 0.8 | 0.5 | 45
CCCC12CN3CC(C)(CN(C1)C3c1ccc3c(c1)OCO3)C2=O (centres undefined) | 1.3 | -25 | 1.1 | 0.3 | 73*
CCOC(=O)C1CCN(C(=O)CCS(=O)(=O)c2ccc3c(c2)CCN3C(C)=O)CC1 | 1.2 | -17 | 1.4 | 1 | 5
CCc1nc2ccccc2[nH]1 | 1.1 | -7 | 0.9 | 0.8 | 21
COc1ccc(CCNc2oc(COc3ccccc3)nc2C#N)cc1 | 0.3 | 70* | 0.9 | 0.5 | 50
